In PMC6212790, “How bacterial xenogeneic silencer rok distinguishes foreign from self DNA in its resident genome” one finds binding signal data, which are given here for 172 sequences.

In all, about 33,000 sequences were measured (“e-score”: median about -0.037, highest 2% from about 0.34 on). Only a selection was taken, and the highest values are over-represented in it overall.

This assay addresses T1, GST-Rok (full length) (Bacillus subtilis subsp. subtilis str. …, UniProt O34857 1-191).
T1 sequence: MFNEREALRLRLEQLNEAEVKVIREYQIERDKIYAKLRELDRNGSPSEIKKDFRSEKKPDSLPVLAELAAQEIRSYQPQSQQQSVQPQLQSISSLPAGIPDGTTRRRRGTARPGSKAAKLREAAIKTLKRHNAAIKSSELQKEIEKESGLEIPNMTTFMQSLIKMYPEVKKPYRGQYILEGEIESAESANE
As to the kind of experiment: protein binding microarray; Rok is a gene silencer of Bacillus subtilis; high values mean tight binding. Particulars: protein: recombinant; tags: GST (pTH5325, pDEST15-Magic modified); dsDNA, one strand shown. In a few lines: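 Every oligonucleotide joins a 25-mer constant primer to a 35-mer variable part drawn from a de Bruijn sequence of order 10, so each non-palindromic 8-mer appears at least 32 times and each palindromic 8-mer 16 times. The preference for every 8-mer is reported as a unitless, rank-based enrichment score (E-score). This score spans 0.5 for the most favored 8-mer to −0.5 for the most disfavored.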
On to TAAATCTA, for which the binding signal amounted to 0.308 E-score.

Consider CATACAAA, for which the binding signal worked out at 0.288 E-score.

As for TAAATCGA, the binding signal was determined as 0.0795 E-score.

ACCATGTG: the binding signal is -0.159 E-score.

As for ACTAGTAT, the binding signal was determined as 0.422 E-score.

Regarding GAAATCTA, the binding signal came out at 0.345 E-score.

As to AAGTGGTC, the binding signal was -0.0764 E-score.

Take ACAAGCCT: the binding signal stood at -0.083 E-score.

Consider ACGGGTTC, for which the binding signal worked out at -0.114 E-score.

As for AGGAGGAA, the binding signal is -0.159 E-score.

ATATCTAA: the binding signal was determined as 0.371 E-score.

As to GTACTGTA, the binding signal worked out at 0.155 E-score.

Regarding GGATTGAC, the binding signal was -0.0238 E-score.

For ATAGCCTC, the binding signal worked out at -0.165 E-score.

On to ATAGTTAA, for which the binding signal came to 0.329 E-score.

CGCCCTTA: the binding signal was determined as -0.158 E-score.

Regarding GATTCTGC, the binding signal amounted to -0.0394 E-score.

As for GACTACCA, the binding signal was 0.095 E-score.

Take ACAGTAAC: the binding signal turned out to be 0.293 E-score.

Regarding CATAAATA, the binding signal came to 0.195 E-score.

With CTATAGAG, the binding signal worked out at 0.0607 E-score.

Regarding AAAATAAA, the binding signal turned out to be 0.199 E-score.

As to ATACTTTA, the binding signal turned out to be 0.239 E-score.

Consider CTCGAAAG, for which the binding signal stood at -0.0828 E-score.

As for CGCCTTCA, the binding signal was 0.0118 E-score.

As to ATTTGGCC, the binding signal was found to be -0.00123 E-score.

With TAGCTATA, the binding signal was 0.346 E-score.

Turning to TACGTATA, the binding signal worked out at 0.35 E-score.

Take CTCTTCGC: the binding signal was found to be 0.197 E-score.

Consider CAGTACTG, for which the binding signal is 0.0294 E-score.

As for CTACTAGA, the binding signal is 0.32 E-score.

CATAGCTA: the binding signal came out at 0.306 E-score.

Take AGGCCTCA: the binding signal is -0.155 E-score.

Consider AACTAGGG, for which the binding signal was -0.00258 E-score.

Regarding GTAGAAGA, the binding signal was found to be 0.247 E-score.

For AATGTATC, the binding signal stood at 0.224 E-score.

Turning to TCACTACA, the binding signal is 0.0227 E-score.

As to CTCTACTA, the binding signal came out at 0.216 E-score.

Turning to AGGCCGTA, the binding signal is -0.152 E-score.

For the sequence CTATCTTC, the binding signal came to 0.11 E-score.

As for ATCGTCCA, the binding signal is -0.0609 E-score.

On to CTACCATC, for which the binding signal was 0.396 E-score.

Take ACTTGTAC: the binding signal was determined as 0.345 E-score.

Regarding ACCTACAA, the binding signal stood at 0.265 E-score.

In the case of CAACTACA, the binding signal was determined as 0.18 E-score.

AACTATTC: the binding signal turned out to be 0.315 E-score.

Consider CATAATAA, for which the binding signal stood at 0.252 E-score.

AATGTAAT: the binding signal is 0.326 E-score.

TATATCGA: the binding signal came out at 0.304 E-score.

CTATAAAA: the binding signal is 0.23 E-score.

Turning to ACCTACAG, the binding signal was 0.0467 E-score.

In the case of ATTAGTAG, the binding signal was 0.321 E-score.

Consider ACGCCAAT, for which the binding signal amounted to -0.0858 E-score.

For CAATTGTA, the binding signal amounted to 0.339 E-score.

Consider AGTATTTC, for which the binding signal was determined as 0.332 E-score.

Turning to AGCCGGAT, the binding signal was -0.184 E-score.

For CGCTCTGA, the binding signal is -0.0888 E-score.

Take CGTCCTAA: the binding signal was found to be -0.0629 E-score.

In the case of TCCTTAAA, the binding signal was -0.0816 E-score.

CGGGCAGC: the binding signal was -0.142 E-score.

Take GTACCAGA: the binding signal was -0.0447 E-score.

On to GAAGTTAA, for which the binding signal was found to be 0.277 E-score.

Regarding CGTGACCA, the binding signal was found to be -0.0921 E-score.

AACTATTG: the binding signal worked out at 0.378 E-score.

Consider GTTCTACA, for which the binding signal is 0.265 E-score.

As to CTAATCAA, the binding signal was 0.165 E-score.

As to TCTAGAAA, the binding signal is 0.222 E-score.

As for CTAGTAGC, the binding signal was 0.251 E-score.

Consider AGCACATG, for which the binding signal turned out to be -0.117 E-score.

On to GATCTCAA, for which the binding signal was -0.162 E-score.

As for ATATCCGG, the binding signal is 0.237 E-score.

As to CTGCGAGA, the binding signal is -0.11 E-score.

For CTGACCAC, the binding signal was -0.141 E-score.

Consider ACCTATGA, for which the binding signal came to 0.118 E-score.

With CAACTGAA, the binding signal is -0.0305 E-score.

As to CCACTGAA, the binding signal turned out to be -0.106 E-score.

Consider CTGTCCAC, for which the binding signal was -0.116 E-score.

On to CGGACTTC, for which the binding signal was -0.0622 E-score.

For the sequence CTAATTTA, the binding signal worked out at 0.286 E-score.

Turning to CTAATCTA, the binding signal is 0.362 E-score.

With ACTGGTGG, the binding signal is -0.172 E-score.

With ATCGGTCA, the binding signal came to 0.0381 E-score.

For the sequence ATTATCTC, the binding signal was -0.0512 E-score.

Regarding TAGAACTA, the binding signal is 0.406 E-score.

With AGATAGAT, the binding signal worked out at 0.386 E-score.

For CGTTACAA, the binding signal is 0.151 E-score.

With AGTAACAT, the binding signal came to 0.242 E-score.

Regarding GAACCCAA, the binding signal turned out to be -0.176 E-score.

For CGTAAAAA, the binding signal came to 0.0957 E-score.

Take CTAAATAG: the binding signal worked out at 0.172 E-score.

For ATTATTAC, the binding signal was 0.382 E-score.

As for CGTACTAG, the binding signal was 0.0856 E-score.

On to GACAGAAC, for which the binding signal amounted to -0.0014 E-score.

On to ACGAACTG, for which the binding signal is 0.0336 E-score.

As to CGTAGCTC, the binding signal was 0.0159 E-score.

As to ATTAACTC, the binding signal came to 0.092 E-score.

With GATTTTAC, the binding signal was 0.18 E-score.

Take GAATGGCC: the binding signal turned out to be -0.15 E-score.

As to GTATTTAA, the binding signal came to 0.285 E-score.

Consider GGAGTTTA, for which the binding signal is 0.0513 E-score.

With AAAACTAA, the binding signal is 0.254 E-score.

In the case of ATGTACAA, the binding signal worked out at 0.311 E-score.

Regarding GCAATGTA, the binding signal was 0.23 E-score.

Take GTCTACAA: the binding signal is 0.11 E-score.

Turning to ACCATGCG, the binding signal stood at -0.0629 E-score.

Take GTGGCTGA: the binding signal was determined as -0.0523 E-score.

Take GTAATAGA: the binding signal is 0.257 E-score.

In the case of ATTTCTAG, the binding signal came out at 0.333 E-score.

In the case of ACTTACAA, the binding signal is 0.176 E-score.

Take CTCACTCA: the binding signal is 0.0449 E-score.

With CATCACAG, the binding signal came out at -0.0903 E-score.

AGGCAAGC: the binding signal was -0.186 E-score.

Turning to AGTAGTAG, the binding signal was found to be 0.349 E-score.

Take GGTAATCA: the binding signal is 0.0323 E-score.

Consider TTATTGAA, for which the binding signal came out at -0.0458 E-score.

As for CCGCTGAC, the binding signal was -0.15 E-score.

With GCCCGTAA, the binding signal is -0.148 E-score.

Regarding ATACTATC, the binding signal was determined as 0.378 E-score.

Take CATTGAAA: the binding signal is -0.0384 E-score.

As for TATCGATA, the binding signal came to 0.376 E-score.

As for ATCTCTAG, the binding signal was -0.00242 E-score.

CCCGGCAC: the binding signal was -0.109 E-score.

As for AAAATTAC, the binding signal was 0.248 E-score.

As for TTAGTAAA, the binding signal is 0.237 E-score.

Turning to ATAGTAAG, the binding signal is 0.282 E-score.

With AGAAACAT, the binding signal was 0.155 E-score.

With ACTCGGTA, the binding signal turned out to be 0.363 E-score.

In the case of TCTTTCCA, the binding signal is -0.0837 E-score.

For the sequence TTAGATAA, the binding signal is 0.251 E-score.

Consider GTGCTTTA, for which the binding signal was -0.00122 E-score.

With CGGTAATA, the binding signal was 0.372 E-score.

Take ACTACTTA: the binding signal was 0.432 E-score.

Take ACTAATTG: the binding signal came out at 0.184 E-score.

As for CACCTAAC, the binding signal amounted to 0.06 E-score.

For CATCTACC, the binding signal came to 0.291 E-score.

With AATTATAT, the binding signal stood at 0.407 E-score.

For AATGAATT, the binding signal was 0.29 E-score.

Regarding CGATATAG, the binding signal was 0.191 E-score.

For the sequence AGCCCTAT, the binding signal was -0.0484 E-score.

With CCTAGTTA, the binding signal was 0.209 E-score.

On to TGCTGAAA, for which the binding signal worked out at -0.0464 E-score.

For CGTTTGAA, the binding signal came to -0.00324 E-score.

CTAGCTAC: the binding signal was determined as 0.198 E-score.

Regarding ATTTTTAC, the binding signal was 0.335 E-score.

For the sequence AAGCTTCC, the binding signal was found to be -0.103 E-score.

Regarding AGGTTACG, the binding signal was found to be -0.0671 E-score.

For AAATAGCC, the binding signal was 0.046 E-score.

Regarding CAGAGCTC, the binding signal turned out to be -0.162 E-score.

As for AAAAATAC, the binding signal turned out to be 0.32 E-score.

As to CTCGCTAA, the binding signal was determined as -0.0951 E-score.

With AATATAAT, the binding signal was 0.228 E-score.

Regarding GAATTGTA, the binding signal was determined as 0.254 E-score.

As to TGAACTAA, the binding signal was determined as 0.0469 E-score.

For the sequence TAAAACGA, the binding signal was 0.111 E-score.

Turning to CGTTTGTA, the binding signal was found to be 0.138 E-score.

For CATACATA, the binding signal came to 0.366 E-score.

In the case of CACTGACA, the binding signal was determined as -0.161 E-score.

Take ATCTAATA: the binding signal is 0.313 E-score.

For AAATCTAT, the binding signal stood at 0.315 E-score.

On to TTGTACAA, for which the binding signal amounted to 0.387 E-score.

Regarding CTATTATC, the binding signal is 0.214 E-score.

CTTACTAA: the binding signal stood at 0.222 E-score.

With AAATATTA, the binding signal was determined as 0.305 E-score.

For ATTTACTA, the binding signal was determined as 0.459 E-score.

In the case of ATTAATGG, the binding signal was 0.0209 E-score.

For AGCTATAT, the binding signal was 0.337 E-score.

In the case of CTAGTTTC, the binding signal was 0.413 E-score.

In the case of CTGAATTA, the binding signal was 0.134 E-score.

With CCTCTAAC, the binding signal turned out to be -0.0188 E-score.

Take ATCTCTAC: the binding signal is 0.0894 E-score.

For the sequence ACTACCAT, the binding signal amounted to 0.352 E-score.

For the sequence AGCGGGGA, the binding signal turned out to be -0.076 E-score.
